High-throughput results from PubChem.
ALDH1A1 inh – ALDH1A1 (human) enzyme inhibition. AID 1030. Potency, µM (top dose mostly 75.3 µM), actives largely listed as inhibitors. Purified ALDH1A1, NADH fluorescence, propionaldehyde substrate. 220,000 compounds, 7.3% hits
Target sequence (P00352 whole entry, looked up): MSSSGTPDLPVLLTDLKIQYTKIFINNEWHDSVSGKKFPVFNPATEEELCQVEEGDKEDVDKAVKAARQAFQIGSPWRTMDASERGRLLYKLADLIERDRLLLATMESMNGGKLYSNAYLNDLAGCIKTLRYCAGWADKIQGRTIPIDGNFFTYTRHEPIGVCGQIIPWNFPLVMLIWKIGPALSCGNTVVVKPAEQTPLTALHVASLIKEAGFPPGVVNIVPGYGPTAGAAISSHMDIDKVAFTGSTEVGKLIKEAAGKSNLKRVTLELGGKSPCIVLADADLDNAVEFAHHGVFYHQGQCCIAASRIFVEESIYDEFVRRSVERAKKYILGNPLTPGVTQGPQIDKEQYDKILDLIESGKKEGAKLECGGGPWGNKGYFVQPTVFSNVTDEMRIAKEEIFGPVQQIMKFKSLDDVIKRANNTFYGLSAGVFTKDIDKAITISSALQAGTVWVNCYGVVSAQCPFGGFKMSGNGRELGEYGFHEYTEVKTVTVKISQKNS
HPGD block – inhibitors of human 15-hydroxyprostaglandin dehydrogenase (HPGD); P15428; purified HPGD, NADH fluorescence kinetic, PGE2 substrate; Potency, µM, actives largely listed as inhibitors; 150,000 compounds, 4.3% hits
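NADH formation kinetics: reaction with 30 uM PGE2 and 1 mM NAD+ (final), 20 nM enzyme, Tris-HCl pH 8 with Tween 20, after 15 min compound preincubation at room temperature. Fluorescence change, last versus first of five reads.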
12-hLO inh – 12-hLO (ALOX12) enzyme inhibition. P18054. purified 12-hLO, xylenol orange hydroperoxide absorbance. Potency, µM (top dose mostly 57.1 µM), hits mostly inhibitors. 150,000 compounds, 0.12% hits. AID 1452; active means well fitted inhibition curve with a large enough effect; inconclusive means small, poorly fitted or top-dose-only effect; further: nearly all actives have a fitted effect of over 55% in size
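Purified human 12hLO (150 nM), preincubated 15 min with compound, then 40 uM arachidonic acid for 30 min, room temperature, Hepes pH 7.0 with 0.01% Triton X-100. Hydroperoxide detected by ferrous iron/xylenol orange; 573/405 nm absorbance ratio gives reaction progress.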
LMNA splice mod – modulators of lamin A splicing; HeLa LMNA splicing GFP/RFP minigene ratio, 48 h; Potency, µM (highest dose often 46.1 µM), most hits filed as inhibitors; 200,000 compounds, 0.01% hits; AID 1487; active means well fitted inhibition curve with a large enough effect in the signal ratio, with a control signal flat, not every such curve was filed as active; inconclusive means small, poorly fitted or top-dose-only effect, or effect the other way, or a change in a side signal; the % refers to the signal ratio
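Read-out is the ratio of GFP to DsRed2 object intensity, acquired by 488 nm laser-scanning cytometry on HeLa lamin A-EGFP minigene reporter cells. Compound incubation 48 hrs at 37 °C in Opti-MEM with 2% FBS; DMSO 0.5% final.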
PNC assembly inh – blocks assembly of the perinucleolar compartment | 140,000 compounds, 3.1% hits | activity change (PNC), negative = inhibition, % at 10 µM | AID 2417 | PC3M PTB-GFP, PNC prevalence imaging, 16 h; hits give low values;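 active means readout at or below -70, meaning at least 70% loss of cells showing the perinucleolar compartment, a nuclear body marking cancer cells; inconclusive means readout between -30 and a set limit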
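PC3M cells stably expressing PTB-GFP, 750–1000 cells/well, treated 16 h at 37 °C with compound (23 nl of library stock), in duplicate. After paraformaldehyde fixation and Hoechst stain, imaged at 20x; PNC prevalence scored by image analysis.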
Numbers stand for hits; 0 = inactive; ? = inconclusive; - = no result shown. An excerpt weighted towards active compounds, which were near 10% of everything screened. Unless noted, the call rests on the fitted dose curve; in most records, active means well fitted inhibition curve with a large enough effect (not every such curve was filed as active); inconclusive means small, poorly fitted or top-dose-only effect, or another doubt; inactive means no such curve, though single readings can be large or run the other way.

SMILES	ALDH1A1 inh	HPGD block	12-hLO inh	LMNA splice mod	PNC assembly inh
Cc1c(C(=O)NCc2ccc(N(C)C)cc2)oc2c1-c1nn(Cc3cccc(Cl)c3)cc1CC2	-	-	-	0	-
Cc1cc(NC(=O)CN2CCN(Cc3ccccc3)CC2)nc2c1c(=O)oc1ccccc12	3.55µM	-	-	-	-
O=C(NC(=S)Nc1cccc(CO)c1)c1ccc(-c2ccccc2)cc1	13µM	0	?	?	?
CC(=O)Nc1ccc(S(=O)(=O)N(Cc2ccco2)CC2CCCO2)cc1 (configuration not stated)	12.6µM	0	0	0	0
COc1cccc(NC(=O)C(c2ccccc2)N2CCNC(=O)C2)c1 (configuration not stated)	0	-	-	?	-
COc1cc(OC)c(OC)cc1CNc1sc2c(c1C(=O)Nc1ccccc1OC)CCC2	-	-	-	0	-
CCOC(=O)c1c(NC(=O)CSc2nc3ccccc3o2)sc(C)c1C	0	0	0	?	?
Cc1cccc(OCc2n[nH]c(=S)n2C2CCCCC2)c1	?	10µM	0	?	0
COc1cccc(/C=N/n2c(-c3cccs3)n[nH]c2=S)c1	?	2.2µM	0	0	0
COc1ccc(NC(=O)CSc2ccc(F)cc2)cc1S(=O)(=O)N1CCCCC1	15µM	0	0	?	0
CN1CCCC(C(=O)C(C#N)c2ccccc2)C1 (configuration not stated)	0	0	0	0	0
CC(C)c1ccc(NC(=O)CCNS(=O)(=O)c2ccc3c(c2)CCCC(=O)N3)cc1	-	-	-	0	-
COC(=O)/C(C#N)=C/c1c(-c2ccccc2)nc2n1CCS2	1.41µM	-	-	-	-
Cc1cccc(-n2cnc3cc(C(=O)N4CCc5ccccc54)ccc32)c1	?	22µM	0	0	?
NCCSC1CC(=O)N(Cc2ccc(F)cc2)C1=O (configuration not stated)	2.2µM	-	-	0	-
COc1ccc(N2CCN(C(=O)Nc3cn(CC(C)C)c(=O)c4ccccc34)CC2)cc1	-	-	-	0	-
COc1ccc(C)cc1NC(=O)c1cc(S(=O)(=O)NC2CCCCCC2)ccc1F	-	-	-	0	-
O=S(=O)(c1ccccc1)c1nc(-c2ccco2)oc1NCCCN1CCOCC1	8.9µM	0	0	0	0
COC(=O)c1ccc(CSc2c(C(C)C)cnc3c2c(=O)n(C)c(=O)n3C)cc1	-	-	-	0	-
Cn1cnnc1SCC(=O)N1N=C2/C(=C/c3ccco3)CCCC2C1c1ccco1 (configuration not stated)	15.8µM	?	0	0	?
CCCNC(=O)C(Cc1ccccc1)NS(=O)(=O)c1ccc2c(c1)CCC(=O)N2 (configuration not stated)	0	0	0	0	0
CC(=O)/C=C/c1ccc(C)o1	?	-	-	0	-
N#CCN1C(=O)C2CCCN2c2ccc(S(=O)(=O)N3CCOCC3)cc21 (configuration not stated)	10µM	-	-	-	-
Cc1nn(C)c(Oc2ccccc2)c1CCNC(=O)CCl	22µM	-	-	-	-
Cc1cc2oc3c(c(=O)c2cc1C)C(c1ccc(C(C)C)cc1)N(CCCN1CCOCC1)C3=O (configuration not stated)	3.98µM	0	0	0	0
SMILES	ALDH1A1 inh	HPGD block	12-hLO inh	LMNA splice mod	PNC assembly inh
CCOC(=O)NNC(=O)C1CCC(C)CC1 (configuration not stated)	0	-	-	-	-
CCOC(=O)CN1C(=O)CCSc2ccc(Cl)cc21	0	-	-	?	-
CC(=O)Oc1cc2cccc(OC(C)=O)c(=O)c2c(OC(C)=O)c1OC(C)=O	4µM	-	-	0	-
Cc1ccc(C)n1NC(=O)c1cccs1	0	0	0	0	-117
COc1ccc(-c2nc3cnc(N(C)C)nc3n(C3CC3)c2=O)cc1	?	-	-	0	-
CCOC(=O)CN1C(=O)C(O)(CC(=O)c2cccc(OC)c2)c2ccccc21 (configuration not stated)	0.28µM	0	0	0	0
O=C(NNC(=O)C1CCC(C(=O)NNC(=O)c2cccs2)CC1)c1cccs1 (configuration not stated)	0	-	-	0	-
CCOc1cc(NC(=S)NCC2CCCO2)c(OCC)cc1NC(=O)C1CC1 (configuration not stated)	0	-	-	0	-
Cc1cnc(CNc2cc(-c3ccc(C(=O)N(C)C)cc3)ncn2)cn1	?	-	-	0	-
Cn1ncc2c(NCc3ccc(Cl)cc3)ncnc21	-	-	-	0	-
S=c1[nH]cc(-c2ccccc2)n1-c1ccccc1Cl	0.89µM	18µM	0	0	0
CC(=O)N1CCN(C(=S)c2ccc(Cl)cc2)CC1	18µM	25µM	0	0	0
COC(=O)C1=CN(c2cccc(C)c2)C=C(C(=O)OC)C1c1cc(OC)c(O)c([N+](=O)[O-])c1	0	16µM	0	0	?
Cn1c(=O)c2c(ncn2CC(=O)N/N=C/c2c[nH]c3ccccc23)n(C)c1=O	0	-	-	-	-
COc1ccc(Cl)c2sc(NC(=O)c3ccc(S(=O)(=O)N4CCOCC4)cc3)nc12	-	-	-	0	-
N#C/C(=C/c1ccc(N2CCCCCC2)o1)c1cccc(F)c1	2µM	25µM	?	0	?
CCCC(=O)C1C(=O)CC(CC(C)SCC)CC1=O (configuration not stated)	0	0	0	0	0
COc1cc(N=c2ssnc2Cl)c(OC)cc1Cl	1.58µM	3.55µM	20µM	?	0
CC1CCN(CCCNC(=O)c2ccc3c(=O)n(Cc4ccc(Cl)cc4)c(=S)[nH]c3c2)CC1	15.8µM	-	-	-	-
NNC(=O)c1csc(-c2cccc(C(F)(F)F)c2)n1	4.5µM	-	-	-	-
C=CCn1c(SC(C)C#N)nc2sc(CC)cc2c1=O (configuration not stated)	2µM	-	-	0	-
CCCCCC1=C2CNC(CCC)(C(=O)OC)C=C2C(C)C1=O (configuration not stated)	28.2µM	0	0	-	-
Cc1ccccc1/C=C/c1nc2ccccc2c(=O)n1CCc1ccccc1	0	0	0	?	0
CCOC(=O)O[C@]1(C(=O)COC(=O)CC)CC[C@@H]2[C@@H]3CCC4=CC(=O)C=C[C@@]4(C)[C@H]3[C@H](O)C[C@]21C	0	0	0	?	-
CN(C)NC(=O)c1ccsc1NC(=O)c1ccc(S(=O)(=O)N(C)C)cc1	0	-	-	-	-
NNC(=O)c1ccc(CSc2nc3ccccc3[nH]2)cc1	10µM	-	-	-	-
O=C(c1ccco1)n1nc(-c2ccco2)nc1SCc1ccccc1	0	?	0	0	0
Cc1cc(N2CCN(c3nnnn3-c3ccccc3)CC2)n2ncnc2n1	22µM	0	0	0	?
